Activity calls are given as the source filed them. Rule for the calls: active = hit-call score of the fitted dose curve at least 0.9, where 1 is the maximum; inactive = score below 0.9.
Legend:
Conditions in all cases: mRNA level, 48 h; actives raise or lower the signal
[1] = read-out: Intercellular Adhesion Molecule 1 (ICAM1), ICAM1 (gene 3383); assay: LTEA_HepaRG_ICAM1: Life Technologies and Expression Analysis (LTEA) Assay for Intercellular Adhesion Molecule 1 (ICAM1) using HepaRG (AID 2283507)
In short: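 ICAM1 transcript levels measured by qRT-PCR, normalized to three housekeeping genes (ACTB, GAPDH, POLR2A), after 48 h chemical exposure of HepaRG cells. Duplicate eight-point half-log series from 100 uM in 0.5% DMSO; gain or loss fitted against vehicle.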

[2] = read-out: Insulin-like growth factor-binding protein 1 (IGFBP1), IGFBP1 (gene 3484); assay: LTEA_HepaRG_IGFBP1: Life Technologies and Expression Analysis (LTEA) Assay for Insulin-like growth factor-binding protein 1 (IGFBP1) using HepaRG (AID 2283508)
In short: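 Read-out is qRT-PCR transcript level normalized to three housekeeping genes, fitted in both directions against 0.5% DMSO. Differentiated HepaRG cells received eight half-log concentrations (top 100 uM) in duplicate for 48 h in serum-free induction medium.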

[3] = read-out: Interleukin 6 Receptor (IL6R), IL6R (gene 3570); assay: LTEA_HepaRG_IL6R: Life Technologies and Expression Analysis (LTEA) Assay for Interleukin 6 Receptor (IL6R) using HepaRG (AID 2283510)
In short: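 HepaRG, 48 h exposure, 8-pt half-log series, top 100 uM, 0.5% DMSO vehicle, duplicates. Read-out: TaqMan qRT-PCR of IL6R transcript, housekeeping-gene normalized. Gain or loss fitted relative to DMSO baseline.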

[4] = read-out: Potassium channel subfamily K member 1 (KCNK1), KCNK1 (gene 3775); assay: LTEA_HepaRG_KCNK1: Life Technologies and Expression Analysis (LTEA) Assay for Potassium channel subfamily K member 1 (KCNK1) using HepaRG (AID 2283511)
In short: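 Human HepaRG cultures receive test chemicals for 48 h in 0.5% DMSO, top concentration 100 uM with half-log dilutions. Induction or suppression of KCNK1 mRNA relative to DMSO is derived by bidirectional fitting of qRT-PCR data.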

[5] = read-out: Keratin 19 (KRT19), KRT19 (gene 3880); assay: LTEA_HepaRG_KRT19: Life Technologies and Expression Analysis (LTEA) Assay for Keratin 19 (KRT19) using HepaRG (AID 2283512)
In short: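 KRT19 transcript measured by TaqMan qRT-PCR, referenced to three housekeeping genes, after HepaRG cells received test chemicals for 48 h. Eight half-log concentrations, top 100 uM, 0.5% DMSO vehicle; increases and decreases both fitted.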

[6] = read-out: JUN Transcription Factor, JUN (gene 3725); assay: LTEA_HepaRG_JUN: Life Technologies and Expression Analysis (LTEA) Assay for JUN Transcription Factor using HepaRG (AID 2283513)
In short: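 HepaRG, 48 h exposure, 8-pt half-log series top 100 uM, 0.5% DMSO, duplicate. JUN mRNA by qRT-PCR (Fluidigm), housekeeping-normalized (ACTB/GAPDH/POLR2A); bidirectional curve fit vs DMSO baseline.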

[7] = read-out: Lipase C (LIPC), LIPC (gene 3990); assay: LTEA_HepaRG_LIPC: Life Technologies and Expression Analysis (LTEA) Assay for Lipase C (LIPC) using HepaRG (AID 2283514)
In short: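 In this multiplexed gene-expression screen, human HepaRG cultures received test chemicals for 48 h across eight concentrations with 100 uM highest, in duplicate. Values reflect LIPC mRNA induction or suppression versus DMSO vehicle, from normalized qRT-PCR.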

[8] = read-out: Lipoprotein lipase (LPL), LPL (gene 4023); assay: LTEA_HepaRG_LPL: Life Technologies and Expression Analysis (LTEA) Assay for Lipoprotein lipase (LPL) using HepaRG (AID 2283515)
In short: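 Concentration-response testing used half-log steps from 100 uM in 0.5% DMSO on human HepaRG cells, 48 h, duplicate wells. Phenobarbital 1 mM served as induction control; LPL mRNA was normalized to ACTB, GAPDH, POLR2A.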

[9] = read-out: MicroRNA 122 (MIR122), gene 406906; assay: LTEA_HepaRG_MIR122: Life Technologies and Expression Analysis (LTEA) Assay for MicroRNA 122 (MIR122) using HepaRG (AID 2283516); note: the transcript read is the microRNA miR-122
In short: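 qRT-PCR read-out (TaqMan, Fluidigm array), normalized to three housekeeping genes; HepaRG cells dosed 48 h at 8 concentrations up to 100 uM in 0.5% DMSO, duplicate; gain or loss fitted against DMSO baseline.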

[10] = read-out: matrix metalloproteinase-10 (MMP10), MMP10 (gene 4319); assay: LTEA_HepaRG_MMP10: Life Technologies and Expression Analysis (LTEA) Assay for matrix metalloproteinase-10 (MMP10) using HepaRG (AID 2283517)
In short: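 In differentiated HepaRG cultures kept in 0.5% DMSO, test chemicals act for 48 h over an eight-point range with a top dose of 100 uM. Expression is then quantified by TaqMan RT-PCR against ACTB, GAPDH and POLR2A.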

MYC, MYC (gene 4609) = assay: LTEA_HepaRG_MYC: Life Technologies and Expression Analysis (LTEA) Assay for MYC using HepaRG (AID 2283518)
In short: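 MYC transcript changes, up or down relative to 0.5% DMSO, from TaqMan qRT-PCR normalized to three housekeeping genes. Human HepaRG cultures received chemicals for 48 h at eight half-log concentrations up to 100 uM, in duplicate.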

[11] = read-out: matrix metalloproteinase-3 (MMP3), MMP3 (gene 4314); assay: LTEA_HepaRG_MMP3: Life Technologies and Expression Analysis (LTEA) Assay for matrix metalloproteinase-3 (MMP3) using HepaRG (AID 2283519)
In short: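 Human liver HepaRG cultures received chemicals (top concentration 100 uM, 0.5% DMSO) for 48 h in duplicate. MMP3 mRNA induction or loss was then assessed via TaqMan qRT-PCR with housekeeping-gene normalisation.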

[12] = read-out: Paternally Expressed 10 (PEG10), PEG10 (gene 23089); assay: LTEA_HepaRG_PEG10: Life Technologies and Expression Analysis (LTEA) Assay for Paternally Expressed 10 (PEG10) using HepaRG (AID 2283520);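 for AC50: PEG10 transcript by qRT-PCR normalised to ACTB GAPDH and POLR2A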
In short: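 qRT-PCR read-out: PEG10 mRNA normalised to three housekeeping genes, fitted bidirectionally against 0.5% DMSO vehicle. HepaRG cells received test chemicals for 48 h in serum-free induction medium, 8 points, top 100 uM, half-log steps.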

[13] = read-out: Protein phosphatase 2A (PPP2R4), PTPA (gene 5524); assay: LTEA_HepaRG_PPP2R4: Life Technologies and Expression Analysis (LTEA) Assay for Protein phosphatase 2A (PPP2R4) using HepaRG (AID 2283522)
In short: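 HepaRG, 48 h exposure, 8-pt half-log series from 100 uM, 0.5% DMSO vehicle, duplicates. Readout: PPP2R4 mRNA, Fluidigm qRT-PCR, housekeeping-normalized. Bidirectional curve fit vs DMSO baseline.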

[14] = read-out: Phosphatase and tensin (PTEN), PTEN (gene 5728); assay: LTEA_HepaRG_PTEN: Life Technologies and Expression Analysis (LTEA) Assay for Phosphatase and tensin (PTEN) using HepaRG (AID 2283523)
In short: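 Expression of PTEN is quantified in the human liver line HepaRG following two days of dosing (top concentration 100 uM, half-log dilutions, 0.5% DMSO). Values derive from bidirectional curve fitting relative to DMSO controls.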

[15] = read-out: solute carrier (SLC22A1), SLC22A1 (gene 6580); assay: LTEA_HepaRG_SLC22A1: Life Technologies and Expression Analysis (LTEA) Assay for solute carrier (SLC22A1) using HepaRG (AID 2283524);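 for AC50: differentiated human HepaRG liver cells in serum-free induction medium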
In short: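 Transcript induction or suppression of SLC22A1 in human HepaRG cultures is scored after 48 h chemical treatment, with DMSO (0.5%) as baseline for bidirectional fitting. Concentrations span eight half-log points topping at 100 uM.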

[16] = read-out: Pyruvate Dehydrogenase Kinase 4 (PDK4), PDK4 (gene 5166); assay: LTEA_HepaRG_PDK4: Life Technologies and Expression Analysis (LTEA) Assay for Pyruvate Dehydrogenase Kinase 4 (PDK4) using HepaRG (AID 2283525)
In short: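 Eight-point, half-log concentration series (max 100 uM, 0.5% DMSO) applied to differentiated HepaRG cells for 48 h in duplicate. Endpoint: PDK4 mRNA induction or repression by qRT-PCR against DMSO baseline.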

[17] = read-out: NAD(P)H dehydrogenase [quinone] 1 (NQO1), NQO1 (gene 1728); assay: LTEA_HepaRG_NQO1: Life Technologies and Expression Analysis (LTEA) Assay for NAD(P)H dehydrogenase [quinone] 1 (NQO1) using HepaRG (AID 2283526)
In short: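 qRT-PCR read-out (Fluidigm TaqMan), normalized to three housekeeping genes, after 48 h chemical exposure of HepaRG cells. Concentrations: eight points, top 100 uM, half-log steps, 0.5% DMSO vehicle. Gain or loss of signal fitted relative to DMSO.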

[18] = read-out: Nuclear factor NF-kappa-B p105 subunit (Homo sapiens) (UniProt P19838); assay: LTEA_HepaRG_NFKB1: Life Technologies and Expression Analysis (LTEA) Assay for Nuclear Factor Kappa B Subunit 1 (NFKB1) using HepaRG (AID 2283521);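 note: differentiated human HepaRG liver cells in serum-free induction medium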
In short: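 NFKB1 transcript was measured by TaqMan qRT-PCR on Fluidigm arrays, normalised to three housekeeping genes and fitted in both directions against 0.5% DMSO. HepaRG cells were dosed in duplicate for 48 h in serum-free induction medium, eight half-log steps from 100 uM.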

Measured: AC50

Sequence of Nuclear factor NF-kappa-B p105 subunit (Homo sapiens) (P19838 whole entry, looked up): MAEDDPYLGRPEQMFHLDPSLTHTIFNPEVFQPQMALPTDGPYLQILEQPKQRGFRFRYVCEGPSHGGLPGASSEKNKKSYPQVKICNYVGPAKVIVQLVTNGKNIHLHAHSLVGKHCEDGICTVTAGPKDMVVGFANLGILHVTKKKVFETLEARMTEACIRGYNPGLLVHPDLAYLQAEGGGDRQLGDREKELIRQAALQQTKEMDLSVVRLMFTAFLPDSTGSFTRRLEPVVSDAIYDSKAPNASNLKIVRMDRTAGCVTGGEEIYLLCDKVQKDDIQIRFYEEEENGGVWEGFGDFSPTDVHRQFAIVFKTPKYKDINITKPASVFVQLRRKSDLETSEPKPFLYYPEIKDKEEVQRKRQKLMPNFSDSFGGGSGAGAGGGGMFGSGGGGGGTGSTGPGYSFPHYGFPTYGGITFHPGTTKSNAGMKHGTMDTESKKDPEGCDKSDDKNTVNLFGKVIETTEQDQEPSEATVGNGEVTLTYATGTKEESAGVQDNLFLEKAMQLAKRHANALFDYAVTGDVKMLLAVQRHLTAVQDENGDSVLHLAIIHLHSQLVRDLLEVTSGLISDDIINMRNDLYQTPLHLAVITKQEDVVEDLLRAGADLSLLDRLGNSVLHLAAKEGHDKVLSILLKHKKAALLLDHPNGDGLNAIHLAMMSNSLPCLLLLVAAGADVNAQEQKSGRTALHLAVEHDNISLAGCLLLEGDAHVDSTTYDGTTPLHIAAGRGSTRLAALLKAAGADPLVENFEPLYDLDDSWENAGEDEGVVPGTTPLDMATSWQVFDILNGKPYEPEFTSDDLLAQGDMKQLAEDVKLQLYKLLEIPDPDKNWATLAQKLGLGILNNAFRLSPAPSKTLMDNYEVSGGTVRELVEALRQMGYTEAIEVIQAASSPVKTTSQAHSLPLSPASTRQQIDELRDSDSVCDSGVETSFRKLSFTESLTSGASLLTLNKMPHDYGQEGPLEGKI

CC(C)(O)C(=O)Nc1ccc([N+](=O)[O-])c(C(F)(F)F)c1
inactive: [3] | [5] | [8] | [9] | [10] | [14] | [15] | [16]
active: [1] 0.0402 µM | [2] 0.0432 µM | [4] 0.052 µM | [6] 0.0328 µM | [7] 0.0399 µM | MYC, MYC (gene 4609) 0.0308 µM | [11] 0.0298 µM | [12] 25 µM | [13] 0.0226 µM | [17] 0.0268 µM

c1ccc(-c2ccccc2)cc1
not listed: [17]
inactive: all other assays above

N#Cc1ccc(N(CC(N)=O)CC(F)(F)F)cc1C(F)(F)F
active: [12] 10.5 µM
not listed: [18]
inactive: all other assays above

CC#Cc1cc(C)nc(Nc2ccccc2)n1
active: [2] 21.9 µM | [5] 22.8 µM | [7] 15.3 µM | [8] 3.75 µM | [9] 21.7 µM | MYC, MYC (gene 4609) 28.4 µM | [12] 13.1 µM | [15] 26.4 µM | [16] 19.2 µM
inactive: [1] | [3] | [4] | [6] | [10] | [18] | [13] | [14]

O=C(O)C(F)(F)C(F)(F)C(F)(F)C(F)(F)C(F)(F)C(F)(F)C(F)(F)C(F)(F)C(F)(F)F
active: [1] 22.7 µM | [2] 27.9 µM | [6] 50 µM | [7] 21.1 µM | [8] 89.2 µM | [9] 63.1 µM | [10] 37.1 µM | MYC, MYC (gene 4609) 22.8 µM | [12] 12.1 µM | [13] 88.9 µM | [14] 82.2 µM | [15] 41.2 µM | [16] 25.7 µM
inactive: [3] | [4] | [5] | [11] | [18]

C=CC(N)=O
inactive: all assays above

Cc1ccccc1[N+](=O)[O-]
not listed: [17]
inactive: all other assays above
